{"source": "PubChem BioAssay AID2685", "about": "(National Center for Advancing Translational Sciences (NCATS), 2010)", "note": "The campaign covered roughly 320,000 compounds. About 2,100 (0.66%) were called active. Inconclusive results (about 53%) are left out. This is one part of a sample in which actives are shown more often than they occur. Calls come from the whole dose curve; as a rule, active = well fitted inhibition curve with a large enough effect in the signal ratio, with a control signal flat (not every such curve was filed as active); inconclusive = small, poorly fitted or top-dose-only effect, or effect the other way, or a change in a side signal; inactive = flat fitted curve, though single readings scatter; the % refers to the signal ratio. Potency is the fitted concentration of half-maximal effect.", "data": [{"assay": "qHTS Assay for Lipid Storage Modulators in Drosophila S3 Cells;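 for cell number change: cells counted by Cell Tracker Red CMTPX staining in the red channel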; for lipid storage change, negative = inhibition: % is set by controls: 0 for no effect and ±100 for the full control effect", "conditions": "BODIPY lipid droplet fluorescence, 18-24 h, cells fed with added oleic acid; cell number change: measured here: cell count max response; series mostly up to 46.1 µM; lipid storage change, negative = inhibition: at the top concentration", "in_short": "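Laser-scanning cytometry quantifies lipid droplet accumulation (500–530 nm total intensity; droplet/cell object ratio) in oleic acid-fed (400 uM added) Drosophila S3 cells treated with a concentration series. 20 uM Triacsin C defined 100% inhibition.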", "units": {"cell number change": "%"}, "values": [{"smiles": "Cc1cc(C)nc(N2CCCC(C(=O)NC3CC3)C2)n1", "note": "(configuration not stated)", "outcome": "inactive", "cell number change": 0.42}, {"smiles": "Cc1cc(O)c(C(C)C)cc1NS(=O)(=O)c1ccccc1", "outcome": "inactive", "cell number change": -16.1}, {"smiles": "COc1ccc(CCNc2nc(-c3cccnc3)nc3ccccc23)cc1OC", "Potency": "9.2 µM (active)", "cell number change": 0.794}, {"smiles": "CC(=O)c1cn(CC(=O)NCC2CCCO2)c2ccccc12", "note": "(configuration not stated)", "lipid storage change, negative = inhibition": "18% (inactive)", "cell number change": 3.78}, {"smiles": "C=CCn1c(-c2cccc(OC)c2OC)n[nH]c1=S", "cell number change": 6.07, "lipid storage change, negative = inhibition": "16.6% [at 9.22 µM] (inactive)"}, {"smiles": "CCc1ccc(NC(=O)CSc2nc(=O)n(CCCN3CCOCC3)c3c2CCCC3)cc1", "Potency": "14.6 µM (active)", "cell number change": -8.01}, {"smiles": "Cc1nn(CCCC(=O)NCc2ccc(Cl)cc2)c(C)c1[N+](=O)[O-]", "lipid storage change, negative = inhibition": "4.65% (inactive)"}, {"smiles": "Cc1ccc(CS(=O)Cc2ccc(C(=O)N3CCN(c4ccccc4)CC3)o2)cc1", "note": "(configuration not stated)", "outcome": "inactive"}, {"smiles": "COc1ccc(-n2c(O)c(/C=N/NS(=O)(=O)c3ccc(C)cc3)c3ccccc3c2=O)cc1OC", "Potency": "8.2 µM (active)", "cell number change": -21}, {"smiles": "CC1CCN(c2ccc(NC(=O)c3cccnc3)cc2)CC1", "Potency": "20.6 µM (active)", "cell number change": -20.1}, {"smiles": "Cc1nc(CN2CCCC2=NC#N)n(-c2ccccc2)n1", "lipid storage change, negative = inhibition": "-0.104% (inactive)", "cell number change": 7.55}, {"smiles": "COc1cc(NC(=O)c2ccc([N+](=O)[O-])cc2)c(OC)cc1NC(=O)CC(C)C", "lipid storage change, negative = inhibition": "-0.885% (inactive)", "cell number change": 14.3}, {"smiles": "CCOC(=O)C1=C(C)NC(C)=C(C(=O)OCC)C1C", "lipid storage change, negative = inhibition": "15.9% (inactive)", "cell number change": 8.56}, {"smiles": "Cc1ccc(-c2cc([C@H]3[C@H]4C=CC[C@@H](C)[C@@H]4C(=O)N3Cc3ccccc3)ccc2F)cc1", "lipid storage change, negative = inhibition": "8.48% (inactive)", "cell number change": -1.15}, {"smiles": "N#Cc1ccccc1S(=O)(=O)N1CCN(S(=O)(=O)c2ccc(Br)c(C(=O)O)c2)CC1", "lipid storage change, negative = inhibition": "-3.74% (inactive)"}, {"smiles": "O=C(O)CSc1nnc(-c2ccccc2O)n1Cc1ccccc1", "Potency": "25.9 µM (active)", "cell number change": 0.192}, {"smiles": "COc1cc(/C=N/NC(=O)c2ccc3nc[nH]c3c2)ccc1O", "lipid storage change, negative = inhibition": "4.27% (inactive)", "cell number change": 8.7}, {"smiles": "COc1ccc(/C=C2/SC(=S)N(CCC(=O)O)C2=O)cc1", "lipid storage change, negative = inhibition": "-19.3% (inactive)", "cell number change": -16.6}, {"smiles": "COc1ccc(-c2nc(SC(C)C(=O)Nc3ccc(NC(C)=O)cc3)n[nH]2)cc1", "note": "(configuration not stated)", "lipid storage change, negative = inhibition": "26.6% (inactive)", "cell number change": 32.4}, {"smiles": "COc1cccc(/C=C2\\SC(=S)N(CCCC(=O)N3CCCCC3CCO)C2=O)c1", "note": "(configuration not stated)", "outcome": "inactive"}, {"smiles": "Cc1ccc(C(=O)/C=C/N(C)C)o1", "lipid storage change, negative = inhibition": "-9.3% (inactive)", "cell number change": -4.62}, {"smiles": "Cc1ccc(Cc2nc(-c3cccnc3)no2)cc1", "lipid storage change, negative = inhibition": "1.98% (inactive)", "cell number change": -9.21}, {"smiles": "NNC(=O)/C(=C\\c1ccc(Br)cc1)NC(=O)c1cccs1", "lipid storage change, negative = inhibition": "0.151% (inactive)", "cell number change": 2.9}, {"smiles": "Cc1cccc(N(C)S(=O)(=O)c2ccc3[nH]c(=O)c(=O)[nH]c3c2)c1", "lipid storage change, negative = inhibition": "-8.22% (inactive)", "cell number change": -11.4}, {"smiles": "O=C1NC2(CCCCCC2)C(=O)N1Cc1ccc(Br)cc1", "outcome": "inactive", "cell number change": -22.7}, {"smiles": "O=C(NCc1ccncc1)c1ccc(Cl)c(S(=O)(=O)N2CCOCC2)c1", "outcome": "inactive", "cell number change": 18.6}, {"smiles": "CC(C(=O)NC1CCCC1)N(C(=O)Cn1nnc(-c2ccc(F)cc2)n1)c1ccccc1F", "note": "(configuration not stated)", "outcome": "inactive", "cell number change": -1.32}, {"smiles": "Cc1cc(Cn2nc(C(=O)NCc3cccc(Br)c3)cc2-c2ccccc2)on1", "Potency": "13 µM (active)", "cell number change": 16.4}]}]}
